37 molecules from PubChem BioAssay (NCI) can be followed below.

Compounds without any hit were thinned out: in the full panel of roughly 83,000, 20% have a hit.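 Step 1: grow cells in 96-well plates. Step 2: add test compound at a single concentration. Step 3: incubate 48 h. Step 4: record percent growth.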 A number with no mark means an inactive call. Calls of active or inactive are those of the source. How the source made its calls: active means growth percent below 10; inactive means the rest.

The subject of one test is TK-10 renal. Put plainly: NCI-60 one-dose screen, 48 h (100 = growth as untreated, 0 = no growth, -100 = all killed). The following applies: 10 µM unless noted.
For `O=C(O)CSCC(=O)Nc1cc(C(F)(F)F)ccc1Cl`, the growth is 110%. As for `N=C(N)c1nn(C2OC(CO)C(O)C2O)c2nc[nH]c(=O)c12` (stereo unspecified), the growth was -9.5% (active).

For `CC(C)C(=O)OCCOc1ccc(C(C)(C)C)cc1`, the growth was 93.7%. On the same count and under the same terms, to `OCCNc1ccccc1` belongs 101%; to `O=C(Oc1ccccc1Cl)c1ccc(Cl)cc1Cl`, 103%. With `C=C(C)COc1ccc(C(C)(C)C)cc1`, the growth was 97.1%. Same read-out and setting: to `Nc1ccn(C2CC(N)C(CO)O2)c(=O)n1` (stereo unspecified) belongs 99.4%; to `CN(CCCN(C)CCC1CCCCC1)CCC1CCCCC1`, 76.1%; to `O=S(Cc1ccccc1)/C(=C/NC(=S)Nc1cc(Cl)ccc1Cl)c1ccccc1` (stereo unspecified), 107%. For `Cc1c(Cl)cccc1N=C=S`, the growth was 106%. `CCCC1OC(c2ccco2)OCC1CC` (stereo unspecified): the growth was 97.1%. On the same count and under the same terms, to `CN1CCCN(C(c2ccccc2)c2ccc(Br)cc2)CC1` (stereo unspecified) belongs 61.4%; to `OCCOc1ccc(-c2cc(-c3ccccn3)nc(-c3ccccn3)c2)cc1`, 28%. For `O=C(Nc1cccc(Cl)c1)c1ccc(Cl)cc1Cl`, the growth is 90.1%. For the molecule `CC(=O)Oc1c(Cl)cccc1-c1ccccc1`, the growth is 107%.

Take `C/C=C/C1OCC(CC)C(CCC)O1` (stereo unspecified): the growth was 101%. Same read-out and setting: to `COc1cccc(C(=O)O)c1OC` belongs 96.2%; to `CC(C)C1CCC(C)C(O)C1` (stereo unspecified), 99.2%. For the molecule `COc1cc(CC#N)c([N+](=O)[O-])cc1OC`, the growth was 101%.

As for `CCCNS(=O)(=O)c1ccc(Cl)cc1`, the growth was 106%. Turning to `CCOC(=O)/C(C)=C\c1ccc(OC)c(OC)c1`, the growth is 104%. With `O=C(NCc1ccccc1)c1cccc([N+](=O)[O-])c1`, the growth was 99.6%.

As for `OCCc1ccc(Cl)cc1`, the growth is 94.7%. For the molecule `C/C(=N\O)c1ccccn1`, the growth is 95.8%. The same measure, in the same setting: to `CC1(C)OC(=O)CC1=O` belongs 87%; to `O=C1C=Cc2ccccc2/C1=C/c1[nH]c(=O)[nH]c1O`, 65.2%; to `Nc1ncnc2c1ncn2C1OC(CO)C2OC21` (stereo unspecified), 99%. On the same count and under the same terms, to `C=CCS(C)(=O)=O` belongs 96.6%. The same measure, in the same setting: to `Cc1ccc(C2CCCCC2)cc1Br` belongs 98.7%; to `Cc1ccc2[nH]c3ccccc3c2c1`, 106%. With `Cc1ccc(/C=N/NC(N)=S)s1`, the growth was 105%. The same measure, in the same setting: to `O=S(=O)(O)c1cccnc1` belongs 104%. `Nc1cc(F)ccc1[N+](=O)[O-]`: the growth is 104%.

In the case of `CCOc1ccc(C(=O)O)cc1`, the growth was 99.6%.

With `CCCCOC(=O)c1ccccc1O`, the growth was 115%.

In the next test the test system is ACHN renal. The description is as above. Particulars: 10 µM unless noted.
As for `O=C(O)CSCC(=O)Nc1cc(C(F)(F)F)ccc1Cl`, the growth was 106%. The same measure, in the same setting: to `N=C(N)c1nn(C2OC(CO)C(O)C2O)c2nc[nH]c(=O)c12` (stereo unspecified) belongs -5.7% (active). Consider `CC(C)C(=O)OCCOc1ccc(C(C)(C)C)cc1`, for which the growth was 101%. Consider `OCCNc1ccccc1`, for which the growth is 108%. The same measure, in the same setting: to `C/C(=N\Nc1ccc([N+](=O)[O-])cc1[N+](=O)[O-])c1ccc(Br)cc1` belongs 105%; to `O=C(Oc1ccccc1Cl)c1ccc(Cl)cc1Cl`, 103%; to `C=C(C)COc1ccc(C(C)(C)C)cc1`, 105%. On to `Nc1ccn(C2CC(N)C(CO)O2)c(=O)n1` (stereo unspecified), for which the growth was 20.1%. For `CN(CCCN(C)CCC1CCCCC1)CCC1CCCCC1`, the growth is 35.4%. As for `O=S(Cc1ccccc1)/C(=C/NC(=S)Nc1cc(Cl)ccc1Cl)c1ccccc1` (stereo unspecified), the growth was 99.9%.

Consider `Cc1c(Cl)cccc1N=C=S`, for which the growth is 99.3%.

For the molecule `CCCC1OC(c2ccco2)OCC1CC` (stereo unspecified), the growth is 105%. In the case of `CN1CCCN(C(c2ccccc2)c2ccc(Br)cc2)CC1` (stereo unspecified), the growth was 50.6%. In the case of `OCCOc1ccc(-c2cc(-c3ccccn3)nc(-c3ccccn3)c2)cc1`, the growth is 3.04% (active). On the same count and under the same terms, to `O=C(Nc1cccc(Cl)c1)c1ccc(Cl)cc1Cl` belongs 99.7%; to `CC(=O)Oc1c(Cl)cccc1-c1ccccc1`, 108%; to `C/C=C/C1OCC(CC)C(CCC)O1` (stereo unspecified), 110%. The same measure, in the same setting: to `COc1cccc(C(=O)O)c1OC` belongs 93%. Still for that read-out and setting: to `COc1cc(CC#N)c([N+](=O)[O-])cc1OC` belongs 109%; to `CCCNS(=O)(=O)c1ccc(Cl)cc1`, 102%. For the molecule `CCOC(=O)/C(C)=C\c1ccc(OC)c(OC)c1`, the growth is 103%. On the same count and under the same terms, to `O=C(NCc1ccccc1)c1cccc([N+](=O)[O-])c1` belongs 102%; to `OCCc1ccc(Cl)cc1`, 105%; to `C/C(=N\O)c1ccccn1`, 105%. `CC1(C)OC(=O)CC1=O`: the growth was 101%. Still for that read-out and setting: to `O=C1C=Cc2ccccc2/C1=C/c1[nH]c(=O)[nH]c1O` belongs 55.3%; to `Nc1ncnc2c1ncn2C1OC(CO)C2OC21` (stereo unspecified), 116%; to `C=CCS(C)(=O)=O`, 102%.

As for `Cc1ccc(C2CCCCC2)cc1Br`, the growth was 101%. On the same count and under the same terms, to `Cc1ccc2[nH]c3ccccc3c2c1` belongs 110%; to `Cc1ccc(/C=N/NC(N)=S)s1`, 103%; to `O=S(=O)(O)c1cccnc1`, 105%. `O=C(O)c1ccccc1Cc1ccc2c(c1)CCCC2`: the growth was 104%. The same measure, in the same setting: to `Nc1cc(F)ccc1[N+](=O)[O-]` belongs 104%; to `CCOc1ccc(C(=O)O)cc1`, 109%. `CCCCOC(=O)c1ccccc1O`: the growth is 104%.
